Screen size: about 99,000 compounds; about 340 (0.34%) were called active. Cut-off read from the data, not from the text of the source: active = TR-FRET ratio above about 2300; inactive = the rest. The entries come from a sample that favours actives as a whole.

A short description of the assay: TR-FRET detection interference compounds, primary screen, artefact control for PPARgamma SRC-1 recruitment agonists, biochemical, TR-FRET emission ratio (AID 1051). The conditions noted are these: TR-FRET detection artefact counter-screen, at 8 µM, stronger effect = higher value. (In TR-FRET formats the signal depends on donor and acceptor labels being close together.)
Regarding `CN(C)C(=O)N1CCNCC1`, the TR-FRET ratio is 1920 (inactive).

`O=C(NCc1ccccn1)c1cc(Br)ccc1Cl`: the TR-FRET ratio is 1780 (inactive).

On to `O=C(CO/N=C/c1ccccc1OC(F)F)NC1CCCC1`, for which the TR-FRET ratio was 2060 (inactive).

For the molecule `CSc1ccc(/C=N/N2CCN(Cc3ccccc3Cl)CC2)cc1`, the TR-FRET ratio was 1700 (inactive).

As for `O=C(COC(=O)/C=C/c1cccc(Cl)c1)NCCc1ccccc1`, the TR-FRET ratio was 1750 (inactive).

As to `Cc1ccc2nc(-c3cccc(Br)c3)cc(C(=O)Nn3cnnc3)c2c1`, the TR-FRET ratio was 1660 (inactive).

As to `C/C(=N/OC(=O)c1cccc(C(F)(F)F)c1)c1cnccn1`, the TR-FRET ratio was 1580 (inactive).

Consider `Cc1ccccc1-c1n[nH]c(=S)n1C`, for which the TR-FRET ratio is 1660 (inactive).

As to `Cc1nc2ccccc2c(C)c1C(=O)c1ccc(F)cc1`, the TR-FRET ratio was 1400 (inactive).

In the case of `Cc1ccc(CN2CCN(/N=C/c3cccnc3)CC2)c(C)c1`, the TR-FRET ratio is 1720 (inactive).

As to `Cc1ccc(C(=O)NC(=S)Nc2ccccc2C)cc1`, the TR-FRET ratio was 1630 (inactive).

In the case of `COc1cccc(NC(=S)NC(=O)c2c(Cl)c(C)nn2C)c1`, the TR-FRET ratio was 2600 (active).

As to `Fc1ccc(COc2cccc(-c3n[nH]c(=S)o3)c2)cc1`, the TR-FRET ratio is 3340 (active).

As for `O=C(COC(=O)c1cc(-c2cccs2)nn1-c1ccccc1)Nc1cc([N+](=O)[O-])ccc1Cl`, the TR-FRET ratio was 2060 (inactive).

`O=C(CSc1cccc[n+]1[O-])NCCCc1ccccc1`: the TR-FRET ratio is 1620 (inactive).

On to `O=C(Cc1cccs1)Nc1cccc(-c2nc3ccccc3[nH]2)c1`, for which the TR-FRET ratio was 1820 (inactive).

As to `CSc1nc2c(c(=O)[nH]1)C(c1cccc(Cl)c1Cl)CC(=O)N2` (centres undefined), the TR-FRET ratio is 1770 (inactive).

Take `CCc1nnc(NC(=O)/C=C/c2ccc(C)o2)s1`: the TR-FRET ratio was 1650 (inactive).

For the molecule `COc1ccnc(Oc2ccccc2)n1`, the TR-FRET ratio is 1760 (inactive).

On to `Cc1ccc(Sc2ccncc2S(N)(=O)=O)cc1`, for which the TR-FRET ratio was 1560 (inactive).

For `S=C(Cc1ccc(Cl)cc1)N1CCOCC1`, the TR-FRET ratio is 2050 (inactive).

On to `CC(=O)Nc1ccc(S(=O)(=O)Nc2ccc(-c3ccc4nnc(C)n4n3)cc2)cc1`, for which the TR-FRET ratio was 1930 (inactive).

`COc1ccc(C)cc1NC(=S)Nc1ccccc1SC`: the TR-FRET ratio was 1550 (inactive).

As to `CC(=O)OC(COc1ccc(F)cc1)Cn1cnc2ccccc21` (centres undefined), the TR-FRET ratio is 1950 (inactive).

Regarding `COc1cc(NS(=O)(=O)c2ccc(NC(=O)c3ccc(S(=O)(=O)N4CCCCC4)cc3)cc2)ncn1`, the TR-FRET ratio is 1650 (inactive).

Take `O=C(NCc1cccs1)c1cc(-c2ccccn2)nc2ccc(Br)cc12`: the TR-FRET ratio is 2520 (active).

As for `S=c1[nH]nc(-c2ccccc2)n1/N=C/c1c[nH]c2ccccc12`, the TR-FRET ratio is 1810 (inactive).

Consider `CC(NC(=O)COC(=O)c1ccc2c(c1)OCO2)c1ccccc1` (centres undefined), for which the TR-FRET ratio was 1700 (inactive).

Regarding `CCC(=O)N(Cc1cc2ccccc2[nH]c1=O)c1ccc(OC)cc1`, the TR-FRET ratio was 1990 (inactive).

Regarding `CCOc1cc(CNn2c(C)nnc2SCC(=O)NC(C)(C)C)ccc1OCC(=O)NC(C)(C)C`, the TR-FRET ratio is 1840 (inactive).

For `COc1ccc(C/C(C)=N/NC(=O)c2ccncc2)cc1`, the TR-FRET ratio was 1920 (inactive).

With `CC1(C)C(C=C(Cl)Cl)C1C(=O)N(Cc1ccc(Cl)cc1)C1CCS(=O)(=O)C1` (centres undefined), the TR-FRET ratio is 1570 (inactive).

Regarding `CCSC1=NCCN1C(=O)c1ccc(S(=O)(=O)N(CC)CC)cc1`, the TR-FRET ratio is 1800 (inactive).

Take `N#Cc1ccc(C(=O)Nc2nc(-c3cccs3)c(C(=O)C(F)(F)F)s2)cc1`: the TR-FRET ratio is 2000 (inactive).

For `CC(C)CCN1C(=O)c2ccc(C(=O)Nc3cccc(S(N)(=O)=O)c3)cc2C1=O`, the TR-FRET ratio is 1840 (inactive).

Consider `CC(C)OC(=O)CN1CCN(c2ccc(Cl)cc2)CC1`, for which the TR-FRET ratio is 1890 (inactive).

For `O=C(/C=C\c1ccc2c(c1)OCO2)NC1(C(=O)Nc2ccc3c(c2)OCCO3)CCCCC1`, the TR-FRET ratio was 1600 (inactive).

Consider `CCOC(=O)Cc1csc(NC(=O)CSc2ccc(Br)cc2)n1`, for which the TR-FRET ratio was 1780 (inactive).

Consider `CCN(CC)Cc1nc2sc(C)c(C)c2c(=O)[nH]1`, for which the TR-FRET ratio was 1970 (inactive).

On to `CN(C(=O)CSc1nncc2ccccc12)C1CCCCC1`, for which the TR-FRET ratio is 1810 (inactive).

On to `CCC(=O)N1c2ccccc2NC2=C(C(=O)CCC2)C1c1ccco1` (centres undefined), for which the TR-FRET ratio is 1690 (inactive).

On to `O=C(NNC1=C(C(=O)C(F)(F)F)CCC1)c1ccncc1`, for which the TR-FRET ratio was 1980 (inactive).

On to `COc1cc(NC(=O)COC(=O)CSc2ccc3ccccc3c2)c(C)cc1[N+](=O)[O-]`, for which the TR-FRET ratio was 1730 (inactive).

In the case of `O=C(O)Cc1sc(-c2ccc(C(=O)O)cc2)nc1-c1ccccc1`, the TR-FRET ratio was 1940 (inactive).

Turning to `CC(=O)c1cccc(CN2CCC(CO)(Cc3ccccc3)CC2)c1`, the TR-FRET ratio was 1590 (inactive).

Turning to `O=C(CCC1CCCN(C(=O)Cc2ccc(F)cc2)C1)N1CCN(c2ccccn2)CC1` (centres undefined), the TR-FRET ratio is 1640 (inactive).

On to `CCOC(=O)Cc1csc(NC(=O)COc2ccc3c(C)cc(=O)oc3c2)n1`, for which the TR-FRET ratio is 2450 (active).

Take `COCc1c(C(=O)N/N=C/C2CC=CCC2)nnn1-c1nonc1N` (centres undefined): the TR-FRET ratio was 1650 (inactive).

On to `CCc1ccccc1N1C(=O)C2C3CC(=O)C(c4ccccc43)C2C1=O` (centres undefined), for which the TR-FRET ratio was 1650 (inactive).

For the molecule `CN(C)c1ccc(N/C=C/C(=O)C(F)(F)F)cc1`, the TR-FRET ratio was 2320 (active).

As for `COc1ccc(S(=O)(=O)N2CCCCCC2)cc1C(=O)OCC(=O)Nc1cc(C)on1`, the TR-FRET ratio was 2360 (active).

With `Cc1c(CN2CCCC(C(=O)c3cccc(Cl)c3)C2)c(=O)n(-c2ccccc2)n1C` (centres undefined), the TR-FRET ratio was 1510 (inactive).

Regarding `COc1cccc(NC(=S)NCc2ccccn2)c1`, the TR-FRET ratio is 1990 (inactive).

As to `CNC(=O)NC(=O)C(OC(=O)c1cccc(S(=O)(=O)N2CCCCC2)c1)c1ccccc1` (centres undefined), the TR-FRET ratio is 1550 (inactive).

Take `C=CCO/N=C/C1=C(O)C(C(=O)OC)C(C)(C)CC1=O` (centres undefined): the TR-FRET ratio is 1870 (inactive).

With `CCOC(=O)CCCNC(=O)COC(=O)/C=C/c1ccc2c(c1)OCO2`, the TR-FRET ratio is 1620 (inactive).

As for `O=C(OCC(=O)N1CCOCC1)c1ccc(N2CCOCC2)c([N+](=O)[O-])c1`, the TR-FRET ratio was 2030 (inactive).

`CC(OC(=O)CNS(=O)(=O)/C=C/c1ccccc1)C(=O)Nc1ccc(S(=O)(=O)N2CCCC2)cc1` (centres undefined): the TR-FRET ratio is 1670 (inactive).

On to `CCCCOc1ccc(C(=O)NCC(=O)OCC(=O)N2CCN(S(=O)(=O)c3ccc(C)cc3C)CC2)cc1`, for which the TR-FRET ratio was 1610 (inactive).

Values taken from PubChem BioAssay AID1051 (The Scripps Research Institute Molecular Screening Center, 2008).
